Source: the supplement of paper PMC6555819

How the values were obtained:
Assay in all cases: PBM binding z-score (relative to random genomic background probes); higher = stronger binding; sequences stand for … in GC…GCGATTGACAGCGTAGAATGAAGG
[1] = tested on: RARb homodimer (NR concentration 270 nM)
In short: (§1)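 Binding buffer was PBS pH 7.4 with 2% milk, 0.02% Triton X-100, 1 mM DTT, 0.2 mg/mL BSA and 0.4 mg/ml salmon testes DNA. In it, ligand-free nuclear receptor dimers were incubated 1 h on custom Agilent 4×180K protein-binding microarrays carrying double-stranded probes. Antibodies against each partner (one per run) detected binding, and z-scores were calculated against random background probes after regression normalization of scanned fluorescence.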

[2] = tested on: RARg:RXRa (NR concentration 270 nM, RXRa partner concentration 90 nM)
In short: as §1

[3] = tested on: RARg homodimer (NR concentration 270 nM)
In short: as §1

[4] = tested on: RXRa DBDmut IVT, anti-RXR (DBD mutation: RXRa K156A/R161A, NR concentration 90 nM)
In short: as §1

[5] = tested on: RXRa homodimer (NR concentration 180 nM)
In short: as §1

[6] = tested on: THRa:RXRa (NR concentration 90 nM, RXRa partner concentration 90 nM)
In short: as §1

[7] = tested on: THRa homodimer (NR concentration 90 nM)
In short: as §1

[8] = tested on: VDR homodimer (NR concentration 270 nM)
In short: as §1

Row | Sequence | PBM binding z-score [1] | PBM binding z-score [2] | PBM binding z-score [3] | PBM binding z-score [4] | PBM binding z-score [5] | PBM binding z-score [6] | PBM binding z-score [7] | PBM binding z-score [8]
1 | CTCGAAAGGTCGTGCTCAGGTGAGTAGACCAAAC | 2.36 | 5.23 | 3.76 | 1.79 | 4.83 | 3.96 | 0.703 | 0.392
2 | TCTTGTAGATCAATAGAGGTTGAGAAAGTGCGCT | -0.259 | 0.00331 | -0.196 | 0.738 | 0.307 | 0.629 | -0.723 | -0.179
3 | CATACTAGGTCAAGGTCAAAGTCGGTTTGTGCCA | 5.08 | 6.18 | 6.66 | 3.15 | 5.93 | 4.24 | 3.85 | 4.88
4 | GTGACTGGGGCAAAGCAGGTTACCATAAGGTTGG | 1.55 | 1.43 | 1.19 | -0.205 | 0.875 | 3.35 | 0.631 | 0.275
5 | TTACCAAGGTGAAGGGTCGTTGATGCACGCCTTG | 1.79 | 2.19 | 1.14 | 0.00143 | 3.13 | 2.35 | 0.598 | 1.16
6 | AGAACGAGCGCACGCTGAGTTGATAGCAGAGTAG | -1.25 | -0.476 | -0.51 | -0.346 | -0.489 | -0.752 | -1.21 | -0.599
7 | GTACCACGGTGAATAGGTCGTTGATGAGTAGGCG | 0.859 | 0.755 | 0.261 | -0.3 | 0.707 | 0.209 | -0.565 | 0.098
8 | TCTGCTAGGTCAGTTGGTCAGTTAACGAGCTGCC | 2.57 | 2.69 | 3.81 | 0.618 | 0.575 | 1.34 | 0.247 | -0.347
9 | TCGAGTAGGTTACCGATGGGGCATTCAGCTTTCT | 0.462 | 1.47 | 0.276 | 0.165 | 0.626 | 0.0793 | -0.771 | -0.757
10 | ATCGAAAGGTCGACGAGGTGAGTGTACACCGTTT | 3.22 | 4.45 | 4.1 | 1.71 | 4.92 | 3.71 | 1.21 | 1.52
11 | CCGACTGGGGCACAAAGGTTACCATACCATCCGG | 2.64 | 2.34 | 1.92 | -0.678 | 2.52 | 1.51 | 0.0239 | 0.375
12 | ATATGTAGGTTAGCTAGGGTCATTCAGACTAGGC | 3.17 | 3.33 | 2.68 | 1.24 | 3.71 | 5 | 2.64 | 3.63
13 | TCTTGTAGATCAGCAGGTTAAGAACGCTGGCCAA | -0.0185 | -0.0606 | -0.396 | 0.288 | 0.146 | -0.0457 | -0.571 | -0.247
14 | ATCTCTAGGTAAAAATTCAGTGAATCCCGAGGAT | -0.367 | 0.604 | 0.58 | -0.329 | 0.184 | 0.19 | -0.0698 | -0.0746
15 | AGAATGAGGTTATAAAGATCAGGGAATTGCGGTC | 0.868 | 1.15 | 0.986 | 1.35 | 1.92 | 2.14 | 0.473 | 1.01
16 | TTACCAAGGTGAAGGTCGGTGATCCCTCTGTAGA | 1.61 | 1.3 | 0.916 | -0.375 | 1.5 | 2.21 | 0.976 | 0.13
17 | CCTACTGGGCCAAAGGTCATTCATTCCAATGCTC | 4.47 | 5.99 | 4.7 | 1.65 | 6.93 | 3.3 | 1.06 | 3.3
18 | CCGACTCGGGCAAAGGTTACCATACTCAGTACGA | 2.04 | 3.36 | 1.68 | 0.702 | 3.21 | 1.6 | -0.126 | -0.375
19 | TCTGCTAGGTCAACGATGATCAGCTAATCTGCTA | 2.72 | 3.81 | 4.38 | 1.04 | 2.78 | 2.64 | 0.449 | -0.153
20 | ACTAGCAGGCCAAGGGTTACTCAAGATTAGTCCG | 0.787 | 0.885 | 0.852 | -0.129 | 1.08 | 0.78 | -0.538 | -0.236
21 | TGAATGAGGTTTTAAGATCAGGGAACGTTGCAAA | -0.344 | -0.157 | -0.0698 | -0.731 | -0.145 | 0.308 | -0.308 | -0.172
22 | CCAACTAGGTCAGAACAGGACAGTGAAGGATGAT | 2.43 | 2.41 | 3.03 | 1.3 | 1.22 | 3.67 | 0.727 | 0.723
23 | GCATATAGGTAATACAAGGTGAGAGTCCGATTGT | 0.849 | 0.265 | 0.368 | 0.552 | 0.4 | 3.98 | 0.807 | 0.0557
24 | TATACAGGGTCAAAGTCCAGAGTACGAATGTCGA | 3.51 | 5.73 | 4.9 | 3.86 | 6.73 | 3.65 | 1.15 | 4.02
25 | CGTCCAAGTTCAGAGAGGTCAGTGAATGCCGAGT | 4.58 | 4.46 | 5 | 4.24 | 3.48 | 3.14 | 1.43 | 7.06
26 | GGAACGAGGGCAAGTTGATTGCAGAGTTTGATGG | 1.5 | 1.62 | 2.18 | 2.56 | 0.967 | 1.38 | -0.0249 | 2.02
27 | TCATATAGGTAAATGCTAGGTGAAAGTGCGATCT | 0.752 | 0.609 | 0.488 | 1.55 | 1 | 1.64 | 0.475 | 0.485
28 | CTCGAAAGGTCGTGCTCAGGTAAGTATACCAAAC | 2.92 | 4.8 | 4.35 | 2.12 | 5.15 | 3.62 | 0.655 | 1.17
29 | CCTAGCAGGCCAATCTGGGTCACCCAAGGCTTGA | 2.55 | 1.34 | 1.38 | -0.396 | 1.07 | 3.92 | 0.793 | -0.51
